This note sets out measurements from PubChem BioAssay (NCATS).

The structures appear in SMILES notation. Records with an inconclusive call do not appear. Active and inactive are the calls of the source. Unless noted, calls come from the whole dose curve; as a rule, active = well fitted curve in either direction with a large enough effect (not every such curve was filed as active); inconclusive = small, poorly fitted or top-dose-only effect, or another doubt; inactive = flat fitted curve, though single readings scatter.

Assay [1] concerns the target Lysosomal acid glucosylceramidase (Homo sapiens) (UniProt P04062). The assay can be described thus: Glucocerebrosidase-p2 (AID 348; in the data active = potency below about 10 µM; note: potency is the fitted concentration of half-maximal effect). The conditions noted are these: purified GBA, blue fluorogenic substrate, 40 min. An outline of the steps: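 Compounds titrated from 0.6 nM upwards against 0.2 nM enzyme in pH 5.9 citric acid/KH2PO4, taurocholate, tween-20; blue fluorogenic substrate 80 uM, 40 min room temperature, stopped and read Ex 365/Em 440 for AC50.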

Assay [2] is described as follows: AP1 Signaling Pathway (AID 357).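 Note: ME-180 reporter cells stimulated with EGF at its EC50 level; % is set by controls: 0 for no effect and ±100 for the full control effect.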 The conditions noted are these: ME-180 AP-1-bla reporter, EGF-induced, beta-lactamase ratio, 5 h; at 7.69 µM (top of the series) unless noted. An outline of the steps: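 Beta-lactamase reporter under AP-1 response element, ME-180 background. Stimulus: EC50 EGF. Compound exposure 5 h, 37 °C. Detection: CCF4, 2.5 h RT, 460/530 nm. Values: AC50 from titration.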

Assay [3] in a line: Stat Signaling Pathway (AID 446).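 Note: ME-180 cervical cancer cells given 40 pM IL-6 alongside compound; SIE-controlled beta-lactamase reporter measured as 460/530 nm FRET emission ratio; % is set by controls: 0 for no effect and ±100 for the full control effect.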 The note with it: ME-180 SIE beta-lactamase reporter, IL-6 stimulated, 5 h; at 7.69 µM (top of the series) unless noted. The method, boiled down:
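IL-6/STAT signaling read in ME-180 cells via an SIE beta-lactamase reporter. Stimulus was 40 pM IL-6 (its AC50) for 5 hrs, so both activation and inhibition register.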

The target of assay [4] is Glucocorticoid receptor (Homo sapiens) (UniProt P04150). The assay is described as follows: GR-EFC Redistribution (AID 451; calls by dose curve; note: potency is the fitted concentration of half-maximal effect). The conditions noted are these: CHO-K1 GR-EFC translocation, beta-gal luminescence, 2 h. An outline of the steps: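 CHO-K1 cells expressing nuclear EA and GR-ED fragments of b-gal; compounds titrated up to 46 uM final, 2 h at 37 C. GR nuclear translocation read as complemented b-gal luminescence after 1 h RT detection.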
Glucocorticoid receptor (Homo sapiens), sequence (P04150 whole entry, looked up, the tested form may be a part): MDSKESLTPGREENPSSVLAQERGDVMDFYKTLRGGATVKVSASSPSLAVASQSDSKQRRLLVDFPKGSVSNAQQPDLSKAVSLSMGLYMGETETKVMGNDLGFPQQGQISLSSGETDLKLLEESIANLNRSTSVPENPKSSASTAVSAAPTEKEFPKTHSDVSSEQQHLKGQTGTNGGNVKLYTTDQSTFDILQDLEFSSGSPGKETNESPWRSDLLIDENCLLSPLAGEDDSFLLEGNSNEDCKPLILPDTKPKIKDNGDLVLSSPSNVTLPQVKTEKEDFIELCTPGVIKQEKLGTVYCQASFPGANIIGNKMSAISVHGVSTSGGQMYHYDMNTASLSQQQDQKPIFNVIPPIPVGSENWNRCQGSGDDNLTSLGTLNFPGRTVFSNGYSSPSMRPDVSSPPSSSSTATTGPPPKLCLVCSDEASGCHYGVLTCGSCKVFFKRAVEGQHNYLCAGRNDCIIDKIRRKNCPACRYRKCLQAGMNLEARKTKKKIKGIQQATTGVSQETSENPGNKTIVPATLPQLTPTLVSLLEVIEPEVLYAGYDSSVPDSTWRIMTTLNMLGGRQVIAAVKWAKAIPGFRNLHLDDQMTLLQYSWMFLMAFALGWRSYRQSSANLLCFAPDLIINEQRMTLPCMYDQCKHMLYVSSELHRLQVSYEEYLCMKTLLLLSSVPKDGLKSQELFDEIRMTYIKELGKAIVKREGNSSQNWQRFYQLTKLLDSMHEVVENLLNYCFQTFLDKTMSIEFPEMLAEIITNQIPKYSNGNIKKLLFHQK

Assay [5] concerns the target Mitogen-activated protein kinase 10 (Mus musculus) (UniProt Q61831). The assay is described as follows: JNK3 AlphaScreen Assay (AID 530).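 Note: kinase came from lysate of stimulated human HepG2 cells; signal reports phosphorylation of biotinylated GST-cJun 1-79 at Ser73 with 10 µM ATP; % is set by controls: 0 for no effect and ±100 for the full control effect.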 The note with it: JNK3 lysate, c-Jun phosphorylation; series mostly up to 57.1 µM. The method, boiled down: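 Pre-activated (IL-1β/TNFα) JNK3 in HepG2 lysates phosphorylates biotin-GST-cJun(1-79), 10 uM ATP; anti-phospho-cJun(Ser73) AlphaScreen read at room temperature, pH 7.6 Tris buffer. Compounds pre-incubated 15 min as titrations.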
(In general: In Alpha technology, singlet oxygen from a donor bead excites a nearby acceptor bead.)

For assay [6], the target named is 3',5'-cyclic-AMP phosphodiesterase 4B (Homo sapiens) (UniProt Q07343). The assay is described as follows: qHTS Assay for Inhibitors of PDE-IV (AID 607; active = well fitted activation curve with a large enough effect in the main read-out, with a control signal flat, not every such curve was filed as active; note: % of control where 0% means no effect). The conditions noted are these: HEK293 ACTOne CNG channel cells, membrane potential fluorescence; series mostly up to 22.9 µM. An outline of the steps:
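Live HEK293 cells with a modified cyclic nucleotide-gated (CNG) channel report intracellular cAMP via membrane-potential dye fluorescence (ex 535/em 590 nm). Endogenous PDE-IV was targeted. Compounds were tested at up to 22.9 uM final; RO 20-1724 100 uM served as control.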

The target in assay [7] is Cytochrome P450 3A4 (Homo sapiens) (UniProt P08684). The assay is described as follows: qHTS Assay for Activators of Cytochrome P450 3A4 (AID 885; active = well fitted curve in the direction sought with a large enough effect; an effect the other way counts as inactive or inconclusive; note: nearly all actives have a fitted effect of over 65% in size). The conditions noted are these: recombinant CYP3A4, Luciferin-PPXE luminescence, 60 min; series mostly up to 57.1 µM. The method, boiled down:
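Quantitative HTS format: compounds preincubated with 20nM human CYP3A4 and Luciferin-PPXE substrate at KM, reaction started by NADPH regeneration, stopped after 60 min, luciferase luminescence read 20 min later.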
Background: Quantitative high-throughput screening tests each substance at several concentrations.

The nature of assay [8]: qHTS Assay for Lipid Storage Modulators (AID 1519; calls by dose curve). The note with it: Drosophila S3 cells, BODIPY lipid droplet/cell ratio, laser cytometry, cells loaded with oleic acid; for activity change, negative = inhibition: at 57.5 µM (top of the series). An outline of the steps: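 Cells seeded at 5,000 per well were treated with compounds over a concentration series and loaded with oleic acid (400 uM, as added). Lipid droplet fluorescence (488 nm excitation, 500-530 nm channel) was read by laser-scanning cytometry and normalized to 20 uM Triacsin C.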

A short description of assay [9]: Primary qHTS for small molecule stabilizers of the endoplasmic reticulum resident proteome: Secreted ER Calcium Modulated Protein (SERCaMP) assay (AID 1508630; active = well fitted curve in the direction sought with a large enough effect; an effect the other way counts as inactive or inconclusive; note: % is set by controls: 0 for no effect and ±100 for the full control effect). The note with it: SH-SY5Y GLuc-SERCaMP (Gaussia luciferase released on ER calcium loss) secretion, thapsigargin, luminescence; series mostly up to 38.4 µM. An outline of the steps: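 GLuc-SERCaMP-expressing SH-SY5Y cells, pretreated 16 h with compound, are challenged with thapsigargin to empty ER calcium stores; after 4 h, coelenterazine is added directly to the medium and luminescence is imaged.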

The target of assay [10] is Cytochrome P450 1A2 (Homo sapiens) (UniProt P05177). The assay is described as follows: p450-cyp1a2 (AID 410; calls by dose curve; note: potency is the fitted concentration of half-maximal effect). The conditions noted are these: recombinant CYP1A2, luciferin-ME demethylation, luminescence; series mostly up to 57 µM. An outline of the steps:
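Luminescent readout of luciferin formed from Luciferin-ME by human CYP1A2; data normalized against complete inhibition by 57 uM furafylline. Enzyme 20nM, substrate 100uM at Km, 100mM KPO4 buffer, 60 min reaction at room temperature.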

The nature of assay [11]: NFAT Signaling Pathway (AID 444). The note with it: Jurkat NFAT-bla M1, carbachol, beta-lactamase ratio, 5 h; at 7.69 µM (top of the series) unless noted. The method, boiled down:
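Jurkat cells with NFAT-driven β-lactamase reporter and co-expressed M1 receptor, stimulated with carbachol (final 1 uM, ~EC50), compound titration, 5 h at 37 °C. CCF4 loaded 1 h at RT; 460/530 nm ratio gave %activity and AC50.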

The target of assay [12] is Glucocorticoid receptor (Homo sapiens) (UniProt P04150). The assay is described as follows: GR-GFP Redistribution (AID 450;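 active = compounds whose dose series gives a full or clear partial fitted curve of increased nuclear translocation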; note: potency is the fitted concentration of half-maximal effect). The note with it: U2OS GR-GFP nuclear translocation, laser cytometry, 2 h.
Assay [13] in a line: Confirmation and Secondary Assay for Modulators of Hemoglobin Beta Chain Splicing at IVS2 654 locus (AID 910; active = well fitted curve in the direction sought with a large enough effect; an effect the other way counts as inactive or inconclusive;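 note: HeLa cells stably carrying EGFP split by mutant beta-globin IVS2-654 intron; % of control where 0% means no effect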). The note with it: HeLa EGFP-654 splicing reporter, GFP fluorescence, 48 h; series mostly up to 38.3 µM. An outline of the steps: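 HeLa cells stably expressing EGFP interrupted by β-globin IVS2-654 intron, seeded overnight in Opti-MEM/2% FCS, then treated 2 days at 37 °C. Restored splicing read as total peak GFP intensity per well by laser scanning cytometry (488 nm excitation, 500–520 nm emission); 500 nM antisense PNA as control.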

Assay [14] can be described thus: Confirmation and Secondary Assay for Modulators of Hemoglobin Beta Chain Splicing at IVS2 705 locus (AID 930; active = well fitted curve in the direction sought with a large enough effect; an effect the other way counts as inactive or inconclusive;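 note: HeLa cells stably expressing the EGFP-705 splicing reporter; GFP fluorescence per well restored by corrected splicing of the IVS2-705 intron in EGFP; % of control where 0% means no effect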). The note with it: HeLa EGFP-705 splicing reporter, GFP fluorescence, 48 h; series mostly up to 38.3 µM. An outline of the steps:
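First, HeLa EGFP-705 cells are seeded at 500/well in Optimem with 2% FCS and left overnight. Next, compound or DMSO is added for 2 days. Finally wells are laser-scanned and total peak GFP intensity scored.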

The target in assay [15] is Ubiquitin carboxyl-terminal hydrolase 1 (Homo sapiens) (UniProt O94782). The assay is described as follows: Inhibitors of USP1/UAF1: Pilot qHTS (AID 504865; active = well fitted curve in the direction sought with a large enough effect; an effect the other way counts as inactive or inconclusive;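 note: rhodamine fluorescence freed from ubiquitin-rhodamine substrate followed over time; top concentration of the series differs between compounds; % is set by controls: 0 for no effect and ±100 for the full control effect; nearly all actives have a fitted effect of over 35% in size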). The conditions noted are these: purified USP1/UAF1, Ub-rhodamine cleavage fluorescence; series mostly up to 54.9 µM. The method, boiled down: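 Deubiquitinase activity followed as kinetic rhodamine fluorescence release from 150 nM Ub-Rho. 1 nM USP1/UAF1 with compound, after 15 min room-temperature preincubation, in HEPES pH 7.8 buffer containing TCEP, EDTA, BSA and Tween-20.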
Ubiquitin carboxyl-terminal hydrolase 1 (Homo sapiens), sequence (O94782 whole entry, looked up): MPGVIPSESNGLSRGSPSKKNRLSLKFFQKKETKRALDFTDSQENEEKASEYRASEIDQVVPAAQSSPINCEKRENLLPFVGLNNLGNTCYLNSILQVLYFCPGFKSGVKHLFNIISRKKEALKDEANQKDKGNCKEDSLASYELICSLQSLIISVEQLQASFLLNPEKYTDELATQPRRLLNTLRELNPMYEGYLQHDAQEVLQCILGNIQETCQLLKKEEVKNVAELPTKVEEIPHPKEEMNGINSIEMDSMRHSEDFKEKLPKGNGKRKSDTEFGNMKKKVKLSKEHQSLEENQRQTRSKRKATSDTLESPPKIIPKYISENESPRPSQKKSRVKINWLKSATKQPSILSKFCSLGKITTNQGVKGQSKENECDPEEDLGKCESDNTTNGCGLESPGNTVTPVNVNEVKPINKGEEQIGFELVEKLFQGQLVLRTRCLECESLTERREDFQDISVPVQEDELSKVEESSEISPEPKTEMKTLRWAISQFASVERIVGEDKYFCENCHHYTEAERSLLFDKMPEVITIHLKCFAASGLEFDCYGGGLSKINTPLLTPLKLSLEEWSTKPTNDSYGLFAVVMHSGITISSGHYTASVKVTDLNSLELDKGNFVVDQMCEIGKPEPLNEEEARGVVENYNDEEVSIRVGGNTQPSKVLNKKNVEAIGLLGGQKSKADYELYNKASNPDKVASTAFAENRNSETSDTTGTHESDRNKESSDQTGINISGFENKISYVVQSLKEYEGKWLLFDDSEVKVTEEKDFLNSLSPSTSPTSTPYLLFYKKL

The nature of assay [16]: qHTS Assay for Identification of Small Molecule Agonists for Hypoxia Response Element Signaling Pathway (AID 914; active = well fitted activation curve with a large enough effect in the signal ratio, with a control signal flat, not every such curve was filed as active; the % refers to the signal ratio; note: % of control where 0% means no effect). The note with it: ME-180 (cervical carcinoma) HRE-bla reporter, beta-lactamase ratio, CoCl2, 17 h; activation: stronger effect = higher value. The method, boiled down: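 Positive modulation of EC50 CoCl2-induced hypoxia response element signaling is measured in ME-180 cells with a beta-lactamase reporter. Compounds are titrated, incubation runs 17 hours, and %Activity derives from the blue/green ratio.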

For assay [17], the target named is Cytochrome P450 3A4 (Homo sapiens) (UniProt P08684). The assay can be described thus: qHTS Assay for Inhibitors and Substrates of Cytochrome P450 3A4 (AID 884; active = well fitted curve in the direction sought with a large enough effect; an effect the other way counts as inactive or inconclusive; note: nearly all actives have a fitted effect of over 50% in size; note: potency is the fitted concentration of half-maximal effect). The note with it: recombinant CYP3A4, Luciferin-PPXE luminescence; series mostly up to 57.1 µM. The method, boiled down:
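20 nM human CYP3A4 with 25 uM Luciferin-PPXE (at KM) in 200 mM KPO4, preincubated 10 min with compound; NADPH regeneration started a 60 min RT reaction. Luciferin detected by luminescence, normalized to 57 uM ketoconazole as full inhibition.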

The mark [18] stands for this setting: measured here: cell count channel max response.
Setting [19] is: measured here: lipid channel max response.

Cytochrome P450 1A2 (Homo sapiens), sequence (P05177 whole entry, looked up): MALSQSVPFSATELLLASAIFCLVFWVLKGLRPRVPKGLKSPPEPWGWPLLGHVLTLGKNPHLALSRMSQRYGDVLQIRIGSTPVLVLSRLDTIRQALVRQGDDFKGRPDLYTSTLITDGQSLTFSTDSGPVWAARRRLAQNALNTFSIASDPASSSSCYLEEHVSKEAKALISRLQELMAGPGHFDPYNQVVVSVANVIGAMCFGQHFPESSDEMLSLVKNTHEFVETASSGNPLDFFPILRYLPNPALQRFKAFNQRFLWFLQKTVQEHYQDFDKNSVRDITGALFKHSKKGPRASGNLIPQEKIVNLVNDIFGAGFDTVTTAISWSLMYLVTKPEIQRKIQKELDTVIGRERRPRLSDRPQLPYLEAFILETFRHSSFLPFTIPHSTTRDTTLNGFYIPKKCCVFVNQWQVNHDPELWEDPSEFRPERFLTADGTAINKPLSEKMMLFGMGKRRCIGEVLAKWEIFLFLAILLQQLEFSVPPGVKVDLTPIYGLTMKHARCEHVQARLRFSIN
Lysosomal acid glucosylceramidase (Homo sapiens), sequence (P04062 whole entry, looked up): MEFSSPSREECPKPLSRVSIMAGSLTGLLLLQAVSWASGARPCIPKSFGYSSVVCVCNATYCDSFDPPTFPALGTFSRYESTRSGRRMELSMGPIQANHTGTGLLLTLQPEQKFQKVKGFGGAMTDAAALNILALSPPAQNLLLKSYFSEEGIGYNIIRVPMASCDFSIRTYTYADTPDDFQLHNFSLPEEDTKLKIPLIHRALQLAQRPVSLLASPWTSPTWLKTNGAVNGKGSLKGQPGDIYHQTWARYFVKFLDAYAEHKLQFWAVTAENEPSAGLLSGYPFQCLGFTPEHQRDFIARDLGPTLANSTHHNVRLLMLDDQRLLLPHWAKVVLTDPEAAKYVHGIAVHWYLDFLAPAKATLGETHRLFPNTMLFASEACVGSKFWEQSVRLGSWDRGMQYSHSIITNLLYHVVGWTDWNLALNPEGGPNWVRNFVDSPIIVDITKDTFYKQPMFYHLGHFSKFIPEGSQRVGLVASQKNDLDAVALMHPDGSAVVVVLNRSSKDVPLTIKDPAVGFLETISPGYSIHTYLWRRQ
3',5'-cyclic-AMP phosphodiesterase 4B (Homo sapiens), sequence (Q07343 whole entry, looked up): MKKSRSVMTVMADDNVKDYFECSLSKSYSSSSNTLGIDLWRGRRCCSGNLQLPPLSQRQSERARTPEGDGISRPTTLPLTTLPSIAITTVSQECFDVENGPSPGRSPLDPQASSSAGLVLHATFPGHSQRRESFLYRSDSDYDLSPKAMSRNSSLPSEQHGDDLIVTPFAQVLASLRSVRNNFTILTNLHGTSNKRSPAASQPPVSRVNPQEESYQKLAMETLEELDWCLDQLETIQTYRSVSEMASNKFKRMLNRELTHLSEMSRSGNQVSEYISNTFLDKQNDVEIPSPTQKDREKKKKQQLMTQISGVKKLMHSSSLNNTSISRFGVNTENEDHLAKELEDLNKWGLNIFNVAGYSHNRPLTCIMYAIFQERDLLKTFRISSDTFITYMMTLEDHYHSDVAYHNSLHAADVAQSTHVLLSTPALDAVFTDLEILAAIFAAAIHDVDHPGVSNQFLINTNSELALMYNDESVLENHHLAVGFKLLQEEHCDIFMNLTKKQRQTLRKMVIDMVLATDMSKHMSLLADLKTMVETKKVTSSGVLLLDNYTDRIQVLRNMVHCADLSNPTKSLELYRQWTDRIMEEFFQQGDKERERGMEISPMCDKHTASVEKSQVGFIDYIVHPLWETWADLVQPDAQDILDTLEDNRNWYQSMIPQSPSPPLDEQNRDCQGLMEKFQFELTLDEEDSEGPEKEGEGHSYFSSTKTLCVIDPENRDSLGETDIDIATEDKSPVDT
Cytochrome P450 3A4 (Homo sapiens), sequence (P08684 whole entry, looked up): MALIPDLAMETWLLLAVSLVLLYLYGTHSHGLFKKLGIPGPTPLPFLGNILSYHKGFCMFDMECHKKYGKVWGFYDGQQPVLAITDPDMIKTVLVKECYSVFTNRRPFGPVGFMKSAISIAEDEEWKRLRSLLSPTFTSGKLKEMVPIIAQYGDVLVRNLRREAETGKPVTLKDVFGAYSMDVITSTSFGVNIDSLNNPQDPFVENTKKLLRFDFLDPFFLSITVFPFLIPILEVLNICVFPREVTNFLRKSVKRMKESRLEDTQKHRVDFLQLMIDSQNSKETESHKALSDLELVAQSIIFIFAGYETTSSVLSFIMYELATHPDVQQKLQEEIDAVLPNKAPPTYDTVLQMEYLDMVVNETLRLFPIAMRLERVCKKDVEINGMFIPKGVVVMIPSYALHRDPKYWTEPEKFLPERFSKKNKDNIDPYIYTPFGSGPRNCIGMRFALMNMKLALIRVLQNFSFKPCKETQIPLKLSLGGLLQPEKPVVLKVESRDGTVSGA

Take `COc1ccccc1CN1CCC2(CC1)CCN(C(=O)c1csnn1)CC2`: the Potency is > 11.4 µM (inactive) in assay [1] and > 46 µM (inactive) in assay [4]. In addition, the activity change, negative = inhibition in assay [2] is 0.316% (inactive); in assay [8], 5.71% (inactive). Also, the activity, negative = inhibition in assay [3] was -5.49% (inactive). In addition, the Potency result in assay [5], in [6] and in assay [7] was “inactive” each time. In addition, the max response in [8] (setting [18]) turned out to be 16.4%; in assay [8] (setting [19]), 24.4%. Moreover, in assay [9], the result was inactive.

Regarding `CN(C)Cc1ccccc1-c1ccc2ncnc(N3CCOCC3)c2c1`, the Potency is > 11.4 µM (inactive) in [1], 15.8 µM (active) in assay [10], > 46 µM (inactive) in [12] and > 46 µM (inactive) in [4]. The figures for the activity change, negative = inhibition in assay [11] and in assay [8] were 2.99% (inactive) and 9.22% (inactive), respectively. For the same molecule, in assay [3], the activity, negative = inhibition was 12.4% (inactive). The Potency entry in [5], in assay [7], in [13] and in [15] was “inactive” throughout. The call in assay [14] and in assay [9] was inactive. For the same molecule, the max response in assay [8] (setting [18]) worked out at 6.66%; in [8] (setting [19]) it was 17.3%.

On to `CC(C)CN1CC2(CCN(S(=O)(=O)c3ccccc3)CC2)C1`, for which the results for the Potency in assay [1] and in assay [4] were > 11.4 µM (inactive) and > 46 µM (inactive), respectively. For the same molecule, the activity change, negative = inhibition in assay [2] is 6.33% (inactive); in assay [8], -0.648% (inactive). In addition, in assay [3], the activity, negative = inhibition was -2.48% (inactive). The Potency entry in assay [5] and in assay [6] was “inactive” each time. In assay [16], the activation is 6.29% (inactive). Also, the max response is -17.9% in [8] (setting [18]) and -14.3% in assay [8] (setting [19]). For the same molecule, the result in assay [9] was inactive.

On to `O=C(c1csnn1)N1CCC2(CCN(Cc3cc(C(F)(F)F)cc(C(F)(F)F)c3)CC2)CC1`, for which the Potency in assay [1] was > 11.4 µM (inactive); in assay [4] it was > 46 µM (inactive). The activity change, negative = inhibition is 11.5% (inactive) in assay [2] and 1.96% (inactive) in [8]. Further, in assay [3], the activity, negative = inhibition is 4.05% (inactive). The Potency entry in assay [5] and in assay [6] was “inactive” each time. Further, the max response in assay [8] (setting [18]) is 7.55%; in assay [8] (setting [19]) it was 11.7%. The result in assay [9] was inactive.

On to `c1cncc(CNc2nc(-c3ccc4c(c3)OCO4)nc3ccccc23)c1`, for which the Potency in assay [1] was > 11.4 µM (inactive); in assay [10] it was 0.1 µM (active); in assay [12], > 46 µM (inactive); in assay [4] it was > 46 µM (inactive); in assay [17], 0.316 µM (active). Further, the activity change, negative = inhibition is -3.4% (inactive) in assay [11] and 6.87% (inactive) in assay [8]. In assay [3], the activity, negative = inhibition is -7.26% (inactive). Further, the Potency result in assay [5], in [7] and in assay [13] was “inactive” throughout. Moreover, the result in [14] and in assay [9] was inactive. Also, the values for the max response in [8] (setting [18]) and in assay [8] (setting [19]) were 10.1% and 18%, respectively.

With `O=C(c1cccc(F)c1)N1CCC2(CC1)CCN(c1ccncc1)CC2`, the Potency in assay [1] is > 11.4 µM (inactive); in [4], > 46 µM (inactive). Also, the activity, negative = inhibition in assay [3] was 24% (inactive). For the same molecule, the Potency entry in assay [5] and in [17] was “inactive” in each case. The activity change, negative = inhibition in assay [8] is -0.521% (inactive). Moreover, the max response is -17.2% in [8] (setting [18]) and -16.4% in assay [8] (setting [19]). In assay [9], the outcome was inactive.

Regarding `Cn1cccc1C(=O)N1CCC2(CCCN(C(c3ccccc3)c3ccccc3)C2)CC1`, the Potency is > 11.4 µM (inactive) in assay [1], 12.6 µM (active) in assay [10] and > 46 µM (inactive) in assay [4]. For the same molecule, in [3], the activity, negative = inhibition was 6.33% (inactive). Further, the Potency entry in assay [5], in assay [6] and in [7] was “inactive” throughout. The activity change, negative = inhibition in assay [8] was 4.95% (inactive). For the same molecule, the max response in assay [8] (setting [18]) worked out at 6.53%; in assay [8] (setting [19]) it was 18.7%. Moreover, the result in assay [9] was inactive.
